According to PubChem BioAssay (NCI):
About 83,000 compounds went through this panel and 20% of them were active in at least one assay; those are over-represented in the sample as a whole.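 Assay: single dose, 48 h. Readout: percent growth (0 = no net growth; negative = cell death). Active: <10.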 Unmarked numbers belong to inactive results. The source made the active and inactive calls.

Test system: OVCAR-3 ovarian
Test: NCI-60 one-dose screen, 48 h (100 = growth as untreated, 0 = no growth, -100 = all killed)
Settings: 10 µM unless noted

SMILES	growth
Cc1ccc(-c2nc([P+](c3ccccc3)(c3ccccc3)c3ccccc3)c(N3CCOCC3)o2)cc1	-0.275% (active)
Cc1cc(N2CCCCC2)nc(N(CCNc2ccnc3cc(Cl)ccc23)Cc2ccco2)n1	-40% (active)
Cc1cc(C)c(NC(=O)c2sc3nc4c(cc3c2N)CCCC4)c(C)c1	18.1%
CCNCCCn1c2c(c3ccc([N+](=O)[O-])cc3c1=O)C(=O)c1cc(OC)cnc1-2	-33.1% (active)
CCCC(=O)N1CCCCC1CC (centres undefined)	105%
C#CCn1c(C)cc(C)c(C#N)c1=O	112%
Cc1cc2nc3c4cc([N+](=O)[O-])cc([N+](=O)[O-])c4n(CCN(C)C)c3nc2cc1C	92.6%
Cn1c(/C(C#N)=C/c2ccc3ccccc3c2)cc2ccccc21	-0.996% (active)
CC(=O)O[C@H]1CC[C@]2(C)[C@H]3C(=O)C=C4[C@@H]5C[C@](C)(C(=O)N6CCCNCC6)CC[C@]5(C)CC[C@@]4(C)[C@]3(C)CC[C@H]2C1(C)C	-86.4% (active)
Cc1cc(N(CCNc2ccnc3cc(Cl)ccc23)Cc2ccco2)nc(Cl)n1	-89.5% (active)
COc1ccc2c(c1)c(-c1nc(-c3cn(C)c4ncccc34)cs1)cn2CCCN1CCCCC1	-52.1% (active)
NC(Cc1ccc(O)cc1)C(=O)N/N=C/c1ccccc1O (centres undefined)	103%
CC(=O)NC1=C(C#N)C(c2ccccc2Cl)c2c(ccc3ccccc23)O1 (centres undefined)	41.2%
COC(=O)[C@]12CC[C@@H](C)[C@H](C)[C@@H]1C1=CC[C@@H]3[C@@]4(C)C=C(O)C(=O)C(C)=C4CC[C@@]3(C)[C@]1(C)CC2	28.5%
N#Cc1c(-c2ccc(O)cc2)c2c(N)nn(-c3ccccc3)c2[nH]c1=O	110%
CCN(CC)CCCCCNc1cc(OC(=O)c2ccccc2)cc2cccnc12	51.6%
Clc1ccc(Cn2cc(-c3nc4ccc(Br)nc4n3Cc3ccc(Cl)cc3)c3cccnc32)cc1	93.5%
Cn1c2c(Cl)c(Cl)ccc2c2c(C#N)c[nH]c(=O)c21	110%
COc1ccc(C(=O)/C=C/c2cc(-c3cc(OC)c(OC)c(OC)c3)n[nH]2)cc1OC	-55.3% (active)

SMILES	growth
COC1=C(Br)C(=O)C(OC)=C(Br)C1=O	91%
CN(C)c1ccc(N)c2ccccc12	-15.6% (active)
Cc1cc(C=O)c(C)c2c1[nH]c1ccccc12	108%
N#CC1=C(N)Oc2c(sc3c(F)cccc23)C1c1ccc(Cl)cc1 (centres undefined)	6.16% (active)
COc1ccc(C2C(C#N)=C(N)Oc3c2sc2c(F)cccc32)cc1 (centres undefined)	-4.86% (active)
C=COCCCCCCCCCCCCCCCCCC	92.6%
O=C1C=Cc2ncccc2C1=O	64.4%
O=C1c2ccccc2C(=Cc2ccccc2)c2ccccc21	-36.5% (active)
CN(C)c1ccc(C(=O)c2ccc(N(C)C)c(N)c2)cc1N	-31% (active)
O=C1c2cccc3cccc(c23)C(=O)N1CC#Cc1ccc2c3c(cccc13)C(=O)N(CCN1CCNCC1)C2=O	106%
C=C1CC[C@@H](C(=O)OC)Cc2nc(C)ccc21	119%
N#C/C(=C\c1ccc(-c2ccccc2)o1)c1nc(-c2ccco2)cs1	78.7%
O=C(/C=C\c1ccc2c(c1)OCO2)/C=C/c1ccc2c(c1)OCO2	69.5%
Cc1ccc(-c2nc3ccc(Cl)cc3c(=O)n2N2C(=O)CSC2c2ccccc2Cl)cc1 (centres undefined)	58.6%
CC(=O)OC[C@]12CC[C@@H](/C(C)=N/O)[C@@H]1[C@H]1CC[C@@H]3[C@@]4(C)CCCNC(C)(C)[C@@H]4CC[C@@]3(C)[C@]1(C)CC2	65.7%
C=C1C(=O)O[C@H]2[C@H]1CC/C(COC(=O)NCc1c[nH]c3ccccc13)=C\CC[C@@]1(C)O[C@@H]21	2.08% (active)
O=C1c2cccc3cccc(c23)C(=O)N1CC#Cc1ccc2c3c(cccc13)C(=O)N(CCO)C2=O	87%
Cc1cc(N2CCOCC2)nc(N(CCCNc2ccnc3cc(Cl)ccc23)Cc2ccco2)n1	2.02% (active)
Cn1c2ccccc2c2c3c(c4c5cccnc5[nH]c4c21)C(=O)N(O)C3=O	54.7%

Test system: HS 578T breast
Test: as above
Settings: 10 µM unless noted

SMILES	growth
Cc1ccc(-c2nc([P+](c3ccccc3)(c3ccccc3)c3ccccc3)c(N3CCOCC3)o2)cc1	16.8%
Cc1cc(C)c(NC(=O)c2sc3nc4c(cc3c2N)CCCC4)c(C)c1	46.2%
CCNCCCn1c2c(c3ccc([N+](=O)[O-])cc3c1=O)C(=O)c1cc(OC)cnc1-2	8.88% (active)
C#CCn1c(C)cc(C)c(C#N)c1=O	103%
Cc1cc2nc3c4cc([N+](=O)[O-])cc([N+](=O)[O-])c4n(CCN(C)C)c3nc2cc1C	90.2%
CC(=O)O[C@H]1CC[C@]2(C)[C@H]3C(=O)C=C4[C@@H]5C[C@](C)(C(=O)N6CCCNCC6)CC[C@]5(C)CC[C@@]4(C)[C@]3(C)CC[C@H]2C1(C)C	96.2%
Cc1cc(N(CCNc2ccnc3cc(Cl)ccc23)Cc2ccco2)nc(Cl)n1	6.7% (active)
COc1ccc2c(c1)c(-c1nc(-c3cn(C)c4ncccc34)cs1)cn2CCCN1CCCCC1	73.7%
COC(=O)[C@]12CC[C@@H](C)[C@H](C)[C@@H]1C1=CC[C@@H]3[C@@]4(C)C=C(O)C(=O)C(C)=C4CC[C@@]3(C)[C@]1(C)CC2	33.2%
N#Cc1c(-c2ccc(O)cc2)c2c(N)nn(-c3ccccc3)c2[nH]c1=O	104%
CCN(CC)CCCCCNc1cc(OC(=O)c2ccccc2)cc2cccnc12	103%
Cn1c2c(Cl)c(Cl)ccc2c2c(C#N)c[nH]c(=O)c21	84.5%
COc1ccc(C(=O)/C=C/c2cc(-c3cc(OC)c(OC)c(OC)c3)n[nH]2)cc1OC	57.1%
Cc1cc(C=O)c(C)c2c1[nH]c1ccccc12	107%
C=COCCCCCCCCCCCCCCCCCC	89.3%
CN(C)c1ccc(C(=O)c2ccc(N(C)C)c(N)c2)cc1N	7.6% (active)
O=C1c2cccc3cccc(c23)C(=O)N1CC#Cc1ccc2c3c(cccc13)C(=O)N(CCN1CCNCC1)C2=O	106%
N#C/C(=C\c1ccc(-c2ccccc2)o1)c1nc(-c2ccco2)cs1	95.7%
CC(=O)OC[C@]12CC[C@@H](/C(C)=N/O)[C@@H]1[C@H]1CC[C@@H]3[C@@]4(C)CCCNC(C)(C)[C@@H]4CC[C@@]3(C)[C@]1(C)CC2	76%
C=C1C(=O)O[C@H]2[C@H]1CC/C(COC(=O)NCc1c[nH]c3ccccc13)=C\CC[C@@]1(C)O[C@@H]21	87.1%
O=C1c2cccc3cccc(c23)C(=O)N1CC#Cc1ccc2c3c(cccc13)C(=O)N(CCO)C2=O	83.3%
